# Measured values from PubChem BioAssay (Tox21).
# A number with no mark means an inactive call. Results filed as inconclusive are left out. Where a call stands in place of a potency, no number is given. Active and inactive are the calls of the source. Unless noted, calls follow the shape of the dose curve; as a rule, active = well fitted curve in the direction sought with a large enough effect in the repeat runs; inconclusive = weak or mixed curves; inactive = no such curve, though single readings can be large; an effect the other way counts as inactive or inconclusive.
# Columns and labels:
# [1] = qHTS RealTime-Glo MT Cell Viability Assay in HEK293 cells - 24 hour (AID 1224886); also: top concentration of the series differs between compounds; nearly all actives have a fitted effect of over 50% in size
# How it was run: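 Nonlytic real-time viability readout: viable cells convert prosubstrate to NanoLuc substrate, giving luminescence proportional to live cell number. HEK293, 600 cells/well, compound added after 5 h, continuous culture at 37 C.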
# [2] = qHTS RealTime-Glo MT Cell Viability Assay in HEK293 cells - 8 hour (AID 1224887); also: top concentration of the series differs between compounds; nearly all actives have a fitted effect of over 50% in size
# How it was run: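 Real-time viability in HEK293: signal arises when living cells convert a prosubstrate for NanoLuc in the medium, so luminescence tracks viable cell number. Compound (23 nL, DMSO) added 5 h post-seeding; kinetic reads at 0–40 h, 37 C.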
# [3] = A CellTox Green Cytotoxicity Assay to monitor cytotoxicity in HEK293 cells - 16 hour (AID 1224888); also: nearly all actives have a fitted effect of over 35% in size
# How it was run: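 Cells (HEK293, 600/well) and dye reagent are dispensed together. After 5 h at 37 C, 23 nL compound is pinned in. Plates stay at 37 C for 40 h with fluorescence read at 0h, 8h, 16h, 24h, 32h and 40h.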
# [4] = qHTS RealTime-Glo MT Cell Viability Assay in HepG2 cells - 0 hour (AID 1224889); also: nearly all actives have a fitted effect of over 50% in size
# How it was run: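 Luminescence read-out: viable HepG2 cells reduce a prosubstrate to a NanoLuc substrate, giving a signal proportional to live cell number. Reads taken at 0, 8, 16, 24, 32 and 40 h of compound exposure at 37 C.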
# [5] = A CellTox Green Cytotoxicity Assay to monitor cytotoxicity in HepG2 cells - 8 hour (AID 1224890); also: nearly all actives have a fitted effect of over 45% in size
# How it was run: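 Cells and non-lytic dye reagent are dispensed together (600 HepG2 cells/well) and incubated 5 h before DMSO compound transfer. Kinetic fluorescence is then recorded in the same wells during 40 h at 37 C.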
# [6] = qHTS assay to identify small molecule antagonists of the estrogen receptor alpha (ER-alpha) signaling pathway using the BG1 cell line in the presence of 0.1 nM 17-beta-estradiol - cell viability counter screen (AID 1259241); also: nearly all actives have a fitted effect of over 40% in size
# How it was run: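 VM7Luc4E2 cells (endogenous full-length ER-alpha, 4xERE-luciferase), cultured 5 days in charcoal-stripped serum, exposed to compounds with 0.1 nM 17beta-estradiol (final) for 22 hr at 37C. Viability read in same wells as live-cell protease fluorescence after 30 min.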
# [7] = qHTS assay to identify small molecule antagonists of the androgen receptor (AR) signaling pathway using the MDA cell line in the presence of 0.5 nM R1881 - cell viability counter screen (AID 1259242); also: nearly all actives have a fitted effect of over 45% in size
# How it was run: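 Steps: plate MDA-kb2 cells, rest 5 hr at 37C without CO2; pin in compounds in DMSO; add R1881 to 0.5 nM final; incubate 16 hr; add CellTiter-Fluor, 30 min; read fluorescence.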
# [8] = molecular target: Estrogen receptor (Homo sapiens) (UniProt P03372); experiment: qHTS assay to identify small molecule antagonists of the estrogen receptor alpha (ER-alpha) signaling pathway using the BG1 cell line in the presence of 0.1 nM 17-beta-estradiol (AID 1259244); also: nearly all actives have a fitted effect of over 50% in size
# Estrogen receptor (Homo sapiens), sequence (P03372 whole entry, looked up): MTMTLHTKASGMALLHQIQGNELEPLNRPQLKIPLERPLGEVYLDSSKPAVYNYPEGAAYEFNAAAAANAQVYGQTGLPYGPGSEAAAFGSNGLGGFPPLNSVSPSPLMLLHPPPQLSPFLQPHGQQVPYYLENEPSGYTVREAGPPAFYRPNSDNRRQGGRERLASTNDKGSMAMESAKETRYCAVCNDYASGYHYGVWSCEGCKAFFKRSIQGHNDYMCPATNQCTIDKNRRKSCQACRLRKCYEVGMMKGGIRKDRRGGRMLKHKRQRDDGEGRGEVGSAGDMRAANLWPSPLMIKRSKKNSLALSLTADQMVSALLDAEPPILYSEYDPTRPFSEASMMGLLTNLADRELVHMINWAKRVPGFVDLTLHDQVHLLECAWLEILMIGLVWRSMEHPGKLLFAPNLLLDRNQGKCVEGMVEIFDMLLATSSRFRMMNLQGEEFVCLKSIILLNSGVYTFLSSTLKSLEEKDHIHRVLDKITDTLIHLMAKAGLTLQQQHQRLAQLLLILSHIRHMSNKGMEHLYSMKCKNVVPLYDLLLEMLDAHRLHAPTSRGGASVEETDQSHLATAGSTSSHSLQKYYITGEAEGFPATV
# How it was run: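 Antagonist mode: compounds in DMSO are pinned onto VM7Luc4E2 reporter cells, 0.1 nM final 17beta-estradiol is added, and after 22 h at 37C luciferase luminescence is measured with ONE-Glo.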
# [9] = qHTS assay to identify small molecule phospholipidosis (PLD) inducers (AID 1259344; active = well fitted curve in the direction sought with a large enough effect; an effect the other way counts as inactive or inconclusive)
# How it was run: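 Read-out is LipidTOX Red fluorescence (ex 595/em 615) imaged in HepG2 cells after 24 h compound exposure at 37 C, with Hoechst nuclear counterstain (ex 352/em 461) allowing per-cell normalisation.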
# [10] = qHTS assay to identify small molecule HDAC inhibitors (AID 1259364);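 also: wild-type HCT-116 cells with endogenous class I/II HDAC activity; top concentration of the series differs between compounds; nearly all actives have a fitted effect of over 45% in size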
# How it was run: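 Cells (HCT-116, wild type) are seeded at 1,500 per well, incubated overnight, treated with compound in DMSO for 2 hr, then developed with HDAC-Glo I/II reagent for 30 min at room temperature.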
# [11] = qHTS assay to identify small molecule HDAC inhibitors - cell viability counter screen (AID 1259365)
# How it was run: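 Wild-type HCT-116 cells, 1,500/well, cultured overnight, then compound-treated 2 h at 37 C. Viability measured as ATP luminescence with CellTiter-Glo after 30 min at room temperature.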
# [12] = qHTS assay to identify small molecule agonists of the sonic hedgehog signaling (Shh) pathway - cell viability counter screen (AID 1259366); also: nearly all actives have a fitted effect of over 50% in size
# How it was run: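 NIH/3T3-derived Gli1-Luc reporter cells, 2,000 per well, received compound after 4 h and were treated about 23 h at 37C. Viability measured in the same wells by CellTiter-Fluor fluorescence after 1 h.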
# [13] = qHTS assay to identify small molecule antagonists of the sonic hedgehog signaling (Shh) pathway - cell viability counter screen (AID 1259367); also: nearly all actives have a fitted effect of over 55% in size
# How it was run: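 Fluorescence read-out (CellTiter-Fluor, 1 hr at 37C) taken after 23 hr compound treatment of 3T3 Gli1-Luc cells stimulated with conditioned medium. Cells were seeded at 2,000 per well and pre-incubated 4 hr.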
# [14] = qHTS assay to identify small molecule agonists of the sonic hedgehog signaling (Shh) pathway (AID 1259368; calls by dose curve;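 also: NIH/3T3-derived 3T3Gli1-Luc cells carrying a stable Gli1-driven firefly luciferase reporter; series mostly up to about 92 µM; nearly all actives have a fitted effect of over 15% in size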)
# How it was run: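 Cells of a mouse NIH/3T3 clone stably expressing luciferase under the Gli1 transcriptional response element are exposed to test chemicals for 24 hr at 37 C. Pathway activation is detected as a rise in luminescence.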
# [15] = qHTS assay to identify small molecule antagonists of the sonic hedgehog signaling (Shh) pathway (AID 1259369; calls by dose curve; also: nearly all actives have a fitted effect of over 45% in size; also: potency is read from the fitted curve at half-maximal effect)
# How it was run: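 Cells are plated and held 4hr at 37 C, compounds (DMSO) are pinned in, conditioned medium is added to stimulate the pathway, and after 24hr luciferase reagent is added for 30min before luminescence is read.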
# [16] = qHTS assay to identify small molecule agonists of the androgen receptor (AR) signaling pathway in the presence of an antagonist - cell viability counter screen (AID 1259379);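 also: MDA-kb2 human breast cancer cells carrying an MMTV luciferase reporter; series mostly up to about 92 µM; nearly all actives have a fitted effect of over 25% in size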
# How it was run: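 Cytotoxicity is assessed by CellTiter-Fluor in MDA-kb2 cells carrying an MMTV-driven luciferase reporter. Cells receive 3.0uM nilutamide plus compounds at 15 concentrations and incubate 16 hr at 37C without CO2 before fluorescence reading.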
# [17] = qHTS assay to identify small molecule agonists of the estrogen receptor beta (ER-beta) signaling pathway - cell viability counter screen (AID 1259380); also: nearly all actives have a fitted effect of over 30% in size
# How it was run: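 Cytotoxicity is measured in parallel with the reporter screen: after 16 hr compound exposure at 37C and a 2 hr LiveBLAzer step, CellTiter-Glo is added to the same ER-beta-UAS-bla HEK293T wells and luminescence read after 30 min.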
# [18] = molecular target: Estrogen receptor beta (Homo sapiens) (UniProt Q92731); experiment: qHTS assay to identify small molecule agonists of the estrogen receptor beta (ER-beta) signaling pathway (AID 1259377; active = well fitted activation curve with a large enough effect in the signal ratio in the repeat runs, not every such curve was filed as active; the % refers to the signal ratio)
# Estrogen receptor beta (Homo sapiens), sequence (Q92731 whole entry, looked up): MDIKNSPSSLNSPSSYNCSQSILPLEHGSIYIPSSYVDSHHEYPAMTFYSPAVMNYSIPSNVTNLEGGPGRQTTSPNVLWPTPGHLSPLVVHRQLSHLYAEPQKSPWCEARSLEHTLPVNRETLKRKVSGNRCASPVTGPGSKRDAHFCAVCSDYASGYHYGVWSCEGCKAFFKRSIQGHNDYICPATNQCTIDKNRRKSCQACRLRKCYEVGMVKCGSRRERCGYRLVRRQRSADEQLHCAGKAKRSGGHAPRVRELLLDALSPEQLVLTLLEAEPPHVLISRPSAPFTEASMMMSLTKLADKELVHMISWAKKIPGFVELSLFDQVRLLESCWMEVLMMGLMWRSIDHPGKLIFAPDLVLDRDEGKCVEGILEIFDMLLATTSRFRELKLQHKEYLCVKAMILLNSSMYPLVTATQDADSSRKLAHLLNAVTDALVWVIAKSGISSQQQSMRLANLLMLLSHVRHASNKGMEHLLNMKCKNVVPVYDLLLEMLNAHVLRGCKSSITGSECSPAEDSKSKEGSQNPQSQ
# How it was run: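 ER-beta-UAS-bla HEK293T cells in medium with 2% charcoal-stripped FBS were exposed to compounds for 16 h at 37C. Beta-lactamase reporter activity was read as fluorescence after 2 h with LiveBLAzer B/G FRET substrate at room temperature.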
# [19] = molecular target: Estrogen receptor beta (Homo sapiens) (UniProt Q92731); experiment: qHTS assay to identify small molecule antagonists of the estrogen receptor beta (ER-beta) signaling pathway (AID 1259378; active = well fitted inhibition curve with a large enough effect in the signal ratio in the repeat runs, not every such curve was filed as active; the % refers to the signal ratio)
# How it was run: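 ER-beta-UAS-bla HEK293T cells in 2% charcoal-stripped FBS medium treated with compound plus 1nM final 17-beta-estradiol for 16 hr at 37C. Beta-lactamase reporter read by FRET substrate fluorescence after 2 hours at room temperature.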
# [20] = molecular target: Androgen receptor (Homo sapiens) (UniProt P10275); experiment: qHTS assay to identify small molecule antagonists of the androgen receptor (AR) signaling pathway using the MDA cell line in the presence of 0.5 nM R1881 (AID 1259243); also: nearly all actives have a fitted effect of over 50% in size
# Androgen receptor (Homo sapiens), sequence (P10275 whole entry, looked up): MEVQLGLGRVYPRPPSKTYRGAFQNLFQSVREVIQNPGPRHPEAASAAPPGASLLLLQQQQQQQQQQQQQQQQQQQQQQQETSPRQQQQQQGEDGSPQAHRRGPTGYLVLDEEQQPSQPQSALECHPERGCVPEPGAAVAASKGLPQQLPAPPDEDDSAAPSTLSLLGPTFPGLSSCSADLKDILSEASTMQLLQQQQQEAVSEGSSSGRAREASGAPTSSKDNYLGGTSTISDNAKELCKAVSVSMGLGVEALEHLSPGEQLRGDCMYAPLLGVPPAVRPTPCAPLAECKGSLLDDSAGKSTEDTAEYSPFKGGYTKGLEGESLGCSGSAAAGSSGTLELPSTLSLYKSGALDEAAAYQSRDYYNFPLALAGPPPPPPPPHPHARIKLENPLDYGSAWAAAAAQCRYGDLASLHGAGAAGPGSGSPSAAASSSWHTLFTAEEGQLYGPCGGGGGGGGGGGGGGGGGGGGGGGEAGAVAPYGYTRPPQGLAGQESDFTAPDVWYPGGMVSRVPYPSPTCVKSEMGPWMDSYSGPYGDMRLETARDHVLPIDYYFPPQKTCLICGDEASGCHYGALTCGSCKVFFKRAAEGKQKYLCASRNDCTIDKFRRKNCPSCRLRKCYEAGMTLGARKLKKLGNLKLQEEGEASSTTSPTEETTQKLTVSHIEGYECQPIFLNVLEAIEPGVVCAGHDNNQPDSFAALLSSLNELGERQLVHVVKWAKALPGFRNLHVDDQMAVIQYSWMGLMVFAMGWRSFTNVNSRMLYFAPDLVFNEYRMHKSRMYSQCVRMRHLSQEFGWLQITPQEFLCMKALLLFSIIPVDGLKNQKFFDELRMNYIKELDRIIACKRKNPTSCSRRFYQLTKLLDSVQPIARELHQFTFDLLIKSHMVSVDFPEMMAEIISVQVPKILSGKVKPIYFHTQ
# How it was run: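 Stably transfected MDA-kb2 cells express luciferase from an MMTV promoter bearing both AR and GR response elements. Compounds plus 0.5 nM R1881 (final) were incubated 16 hr at 37C without CO2, then luminescence measured.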
compound,measurement,setting,value
O=C(Nc1cccc(C2=NCCN2)c1)Nc1cccc(C2=NCCN2)c1,"activity change, negative = cytotoxicity",[1],-1.62% [at 15.8 µM]
same,"activity change, negative = cytotoxicity",[2],-0.375% [at 15.8 µM]
same,activity change,[3],"-6.11% [at 15.8 µM, active compounds read high]"
same,"activity change, negative = cytotoxicity",[4],-1.91% [at 15.8 µM]
same,cytotoxicity increase,[5],-10.2% [at 15.8 µM]
same,"activity change, negative = cytotoxicity",[6],-3.18% [at 19 µM]
same,"viability change, negative = cytotoxic",[7],-0.888% [at 19 µM]
same,"activity change, negative = inhibition",[8],-4.15% [at 19 µM]
same,outcome,[9],inactive
same,"activity change, negative = inhibition",[10],3.65% [at 19 µM]
same,"activity change, negative = cytotoxicity",[11],1.17% [at 19 µM]
same,"viability change, negative = cytotoxic",[12],8.12% [at 19 µM]
same,"viability change, negative = cytotoxic",[13],0.404% [at 19 µM]
same,activity change,[14],1.95% [at 18.9 µM]
same,"activity change, negative = inhibition",[15],17.1% [at 19 µM]
same,"activity change, negative = cytotoxicity",[16],1.81% [at 19 µM]
same,"activity change, negative = cytotoxicity",[17],2.07% [at 19 µM]
Cc1c(C(C)C)c(=O)n(-c2ccccc2)n1C,Potency,[1],inactive
same,Potency,[2],inactive
same,Potency,[3],inactive
same,Potency,[4],inactive
same,Potency,[5],inactive
same,Potency,[6],inactive
same,Potency,[7],inactive
same,Potency,[8],inactive
same,outcome,[9],inactive
same,Potency,[10],inactive
same,outcome,[11],inactive
same,Potency,[12],inactive
same,Potency,[13],inactive
same,Potency,[15],1.06 µM (active)
same,Potency,[18],inactive
same,outcome,[19],inactive
same,Potency,[16],inactive
same,outcome,[17],inactive
O=C1OC(=O)c2cc(Oc3ccc4c(c3)C(=O)OC4=O)ccc21,Potency,[1],inactive
same,Potency,[2],inactive
same,Potency,[3],inactive
same,Potency,[4],inactive
same,Potency,[5],inactive
same,Potency,[6],inactive
same,Potency,[7],inactive
same,outcome,[20],inactive
same,Potency,[10],inactive
same,outcome,[11],inactive
same,Potency,[12],inactive
same,Potency,[13],inactive
same,outcome,[14],inactive
same,Potency,[15],inactive
same,outcome,[19],inactive
same,Potency,[16],inactive
same,outcome,[17],inactive
CCCCCCCCCCC,Potency,[1],inactive
same,Potency,[2],inactive
same,Potency,[3],inactive
same,Potency,[4],inactive
same,Potency,[5],inactive
same,Potency,[6],inactive
same,Potency,[7],inactive
same,outcome,[20],inactive
same,Potency,[8],inactive
same,Potency,[10],inactive
same,outcome,[11],inactive
same,Potency,[12],inactive
same,Potency,[13],inactive
same,outcome,[14],inactive
same,Potency,[18],inactive
same,Potency,[16],inactive
O=C1CC[C@H](C(=O)N2CCCCC2)N1,Potency,[1],inactive
same,Potency,[2],inactive
same,Potency,[3],inactive
same,Potency,[4],inactive
same,Potency,[5],inactive
same,Potency,[6],inactive
same,Potency,[7],inactive
same,Potency,[8],inactive
same,outcome,[9],inactive
same,Potency,[10],inactive
same,outcome,[11],inactive
same,Potency,[12],inactive
same,Potency,[13],inactive
same,Potency,[15],inactive
same,Potency,[18],inactive
same,outcome,[19],inactive
same,Potency,[16],inactive
OC(CCN1CCCCC1)(c1ccccc1)c1ccccc1,Potency,[1],inactive
same,Potency,[2],inactive
same,Potency,[3],inactive
same,Potency,[4],inactive
same,Potency,[5],inactive
same,Potency,[6],inactive
same,Potency,[7],inactive
same,outcome,[20],inactive
same,outcome,[9],inactive
same,Potency,[10],inactive
same,outcome,[11],inactive
same,Potency,[13],inactive
same,Potency,[16],inactive
same,outcome,[17],inactive
NC(=O)C1(N2CCCCC2)CCN(CCCC(=O)c2ccc(F)cc2)CC1,Potency,[1],inactive
same,Potency,[2],inactive
same,Potency,[3],inactive
same,Potency,[4],inactive
same,Potency,[5],inactive
same,Potency,[6],inactive
same,Potency,[7],inactive
same,Potency,[8],inactive
same,outcome,[9],inactive
same,Potency,[10],inactive
same,outcome,[11],inactive
same,Potency,[12],inactive
same,Potency,[13],inactive
same,outcome,[14],inactive
same,Potency,[15],inactive
same,Potency,[16],inactive
